Results: PubChem BioAssay
Activity calls are given as the source filed them.

Key:
[1] = small molecules captured by biotinylated probe aFSTL3 – biochemical, small-molecule microarray, fluorescence 635/667, stem cell growth factor project, primary screen (AID 1064); conditions: higher = more signal;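 further: measures binding of the biotinylated anti-FSTL3 antibody to printed compounds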
[2] = binders from COS7 lysate, DM2A8 probe, primary screen, torsin A project, cell lysate, small-molecule microarray, fluorescence 635/667 (AID 1065); conditions: higher = more signal, COS7 lysate expressing mutant human TOR1A
[3] = small molecules captured by biotinylated probe aFGF2 – biochemical, small-molecule microarray, fluorescence 635/667, stem cell growth factor project, primary screen (AID 1067); conditions: higher = more signal;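 further: measures binding of biotinylated aFGF2 protein to printed compounds on slides; z-score merges feature fluorescence and signal-to-noise across triplicate slides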
[4] = small molecules captured by biotinylated probe aFGF10 – biochemical, small-molecule microarray, fluorescence 635/667, stem cell growth factor project, primary screen (AID 1071); conditions: higher = more signal;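 further: score merges 667 nm spot intensity and signal to noise from triplicate slides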
[5] = target: Neurogenic locus notch homolog protein 2 (Homo sapiens) (UniProt Q04721); assay: small molecules binding Notch2 protein – biochemical, small-molecule microarray, 635 nm fluorescence, stem cell growth factors, primary screen (AID 1073); conditions: higher = more signal
[6] = target: Pro-neuregulin-1, membrane-bound isoform (Homo sapiens) (UniProt Q02297); assay: small molecules binding neuregulin-1 protein – biochemical, small-molecule microarray, fluorescence 635/667, psychiatric disease protein project, primary screen (AID 1075); conditions: NRG1 binding, 635 nm fluorescence, higher = more signal;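 further: score combines 667 nm spot fluorescence with signal to noise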
[7] = system: Neuregulin-1 EGF-like domain; assay: small molecules binding NRG1 EGF domain – biochemical, small-molecule microarray, 635 nm fluorescence, primary screen (AID 1081); conditions: higher = more signal;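 further: binding of the protein to compounds printed on small-molecule microarray slides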
[8] = FRG1 expression reporter modulators in myotubes – cell-based, C2C12 myotubes, firefly/Renilla luciferase, luminescence, FRG1 inhibition for FSHD, primary screen (AID 1084); conditions: FRG1 promoter luciferase, higher = more signal, called active from +8 up or from −8 down
[9] = small molecules captured by biotinylated probe aFST – biochemical, small-molecule microarray, fluorescence 635/667, stem cell growth factor project, primary screen (AID 1086); conditions: higher = more signal;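 further: score merges 667 nm fluorescence with signal-to-noise of each printed compound spot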
[10] = binders of probe aHhip on microarray, primary screen, stem cell growth factor project, biochemical, small-molecule microarray, fluorescence 635/667 (AID 1087); conditions: higher = more signal;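 further: score merges spot fluorescence at 667nm with spot signal to noise ratio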

Neurogenic locus notch homolog protein 2 (Homo sapiens), sequence (Q04721 whole entry, looked up, canonical isoform): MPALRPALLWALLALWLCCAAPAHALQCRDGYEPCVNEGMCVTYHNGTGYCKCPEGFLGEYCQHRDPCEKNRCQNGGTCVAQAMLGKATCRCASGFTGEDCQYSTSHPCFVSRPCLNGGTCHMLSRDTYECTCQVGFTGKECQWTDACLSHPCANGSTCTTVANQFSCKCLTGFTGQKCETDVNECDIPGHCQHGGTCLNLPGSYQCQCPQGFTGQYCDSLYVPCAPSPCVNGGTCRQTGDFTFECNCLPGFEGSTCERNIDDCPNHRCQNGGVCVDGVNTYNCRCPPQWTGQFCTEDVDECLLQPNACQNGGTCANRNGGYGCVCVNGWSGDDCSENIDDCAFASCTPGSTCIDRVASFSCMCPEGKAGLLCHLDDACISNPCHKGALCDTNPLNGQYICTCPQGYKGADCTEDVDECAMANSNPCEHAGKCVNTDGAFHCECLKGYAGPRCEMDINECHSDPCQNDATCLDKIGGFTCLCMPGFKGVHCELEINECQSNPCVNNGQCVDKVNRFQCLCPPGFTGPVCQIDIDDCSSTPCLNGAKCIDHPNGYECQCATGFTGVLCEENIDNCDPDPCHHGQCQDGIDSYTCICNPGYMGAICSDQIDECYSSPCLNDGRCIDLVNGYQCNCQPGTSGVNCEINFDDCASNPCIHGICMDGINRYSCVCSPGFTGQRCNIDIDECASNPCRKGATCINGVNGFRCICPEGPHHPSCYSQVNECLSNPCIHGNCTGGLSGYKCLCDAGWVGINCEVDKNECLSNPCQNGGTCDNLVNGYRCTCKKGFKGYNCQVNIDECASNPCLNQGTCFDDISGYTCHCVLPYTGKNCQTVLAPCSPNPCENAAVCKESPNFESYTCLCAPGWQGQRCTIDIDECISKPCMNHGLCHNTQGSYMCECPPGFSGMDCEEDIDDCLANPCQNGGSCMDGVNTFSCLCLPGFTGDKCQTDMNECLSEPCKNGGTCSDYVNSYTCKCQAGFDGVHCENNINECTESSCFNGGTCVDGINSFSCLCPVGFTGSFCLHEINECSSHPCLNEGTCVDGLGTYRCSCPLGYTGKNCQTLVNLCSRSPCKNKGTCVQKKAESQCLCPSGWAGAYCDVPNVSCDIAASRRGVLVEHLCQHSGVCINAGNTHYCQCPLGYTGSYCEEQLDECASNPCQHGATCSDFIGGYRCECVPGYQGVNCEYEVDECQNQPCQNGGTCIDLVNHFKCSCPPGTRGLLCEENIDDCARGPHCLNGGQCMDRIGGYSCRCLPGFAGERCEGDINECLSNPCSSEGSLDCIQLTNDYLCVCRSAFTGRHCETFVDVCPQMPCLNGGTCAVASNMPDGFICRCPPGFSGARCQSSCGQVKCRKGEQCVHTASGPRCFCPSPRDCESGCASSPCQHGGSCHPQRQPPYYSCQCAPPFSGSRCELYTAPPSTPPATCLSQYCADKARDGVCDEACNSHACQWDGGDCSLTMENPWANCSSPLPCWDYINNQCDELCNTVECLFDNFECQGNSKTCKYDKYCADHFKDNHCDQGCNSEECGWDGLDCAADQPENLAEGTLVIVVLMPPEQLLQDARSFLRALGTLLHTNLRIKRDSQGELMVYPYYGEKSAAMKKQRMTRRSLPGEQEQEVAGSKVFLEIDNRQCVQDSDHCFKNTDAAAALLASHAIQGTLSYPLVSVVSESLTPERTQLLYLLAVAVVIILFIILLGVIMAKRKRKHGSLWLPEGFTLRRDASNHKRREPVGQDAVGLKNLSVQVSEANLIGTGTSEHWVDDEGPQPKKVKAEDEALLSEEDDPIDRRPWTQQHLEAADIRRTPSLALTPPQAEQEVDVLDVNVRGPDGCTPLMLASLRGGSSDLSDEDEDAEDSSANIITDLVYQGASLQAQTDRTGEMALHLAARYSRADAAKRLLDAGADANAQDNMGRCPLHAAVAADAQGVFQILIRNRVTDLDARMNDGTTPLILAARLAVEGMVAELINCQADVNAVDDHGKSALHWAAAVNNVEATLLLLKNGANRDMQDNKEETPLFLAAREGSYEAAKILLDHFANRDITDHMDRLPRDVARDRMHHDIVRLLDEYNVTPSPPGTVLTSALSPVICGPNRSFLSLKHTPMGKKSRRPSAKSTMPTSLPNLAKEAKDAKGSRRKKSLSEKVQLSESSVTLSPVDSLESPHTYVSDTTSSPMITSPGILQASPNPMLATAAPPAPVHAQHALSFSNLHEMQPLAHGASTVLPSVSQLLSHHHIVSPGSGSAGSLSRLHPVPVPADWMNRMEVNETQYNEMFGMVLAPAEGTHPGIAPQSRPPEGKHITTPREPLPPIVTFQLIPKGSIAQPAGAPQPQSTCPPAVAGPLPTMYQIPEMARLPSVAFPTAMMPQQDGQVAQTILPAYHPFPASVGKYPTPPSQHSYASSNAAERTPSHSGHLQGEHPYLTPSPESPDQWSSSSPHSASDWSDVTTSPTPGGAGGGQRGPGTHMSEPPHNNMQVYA
Pro-neuregulin-1, membrane-bound isoform (Homo sapiens), sequence (Q02297 whole entry, looked up, the tested form may be a part, canonical isoform): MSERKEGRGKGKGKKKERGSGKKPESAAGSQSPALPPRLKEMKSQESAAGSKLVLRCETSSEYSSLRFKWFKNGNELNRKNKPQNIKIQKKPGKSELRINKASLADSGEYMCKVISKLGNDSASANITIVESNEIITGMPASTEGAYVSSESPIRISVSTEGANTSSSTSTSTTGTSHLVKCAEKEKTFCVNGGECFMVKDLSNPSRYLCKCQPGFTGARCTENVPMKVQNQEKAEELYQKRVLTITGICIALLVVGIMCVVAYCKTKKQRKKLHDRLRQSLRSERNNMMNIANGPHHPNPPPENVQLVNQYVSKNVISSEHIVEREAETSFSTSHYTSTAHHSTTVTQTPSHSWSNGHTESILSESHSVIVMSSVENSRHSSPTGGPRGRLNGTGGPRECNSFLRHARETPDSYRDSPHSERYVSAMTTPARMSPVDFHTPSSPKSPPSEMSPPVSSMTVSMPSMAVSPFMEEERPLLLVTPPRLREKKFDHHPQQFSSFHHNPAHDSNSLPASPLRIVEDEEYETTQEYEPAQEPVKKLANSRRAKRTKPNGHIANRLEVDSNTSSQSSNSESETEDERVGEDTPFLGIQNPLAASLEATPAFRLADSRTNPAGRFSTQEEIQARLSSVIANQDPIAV

| SMILES | composite z-score [1] | composite z-score [2] | composite z-score [3] | composite z-score [4] | composite z-score [5] | composite z-score [6] | composite z-score [7] | z-score [8] | composite z-score [9] | composite z-score [10] |
| --- | --- | --- | --- | --- | --- | --- | --- | --- | --- | --- |
| CN(C)CCCNC(=O)[C@@]1(Cc2ccccc2I)c2ccccc2C(=O)N(Cc2ccccc2Cl)[C@H]1c1ccc(CO)cc1 | 1.17 | -0.576 | 0.0516 | 0.617 | 0.0497 | 1.47 | 1.25 | -2.07 (inactive) | 0.294 | -0.181 |
| CCCC=C(CCC)[C@@H](NS(=O)(=O)c1ccccc1)c1ccc(C(F)(F)F)cc1 | -0.201 | 0.322 | 0.174 | 0.96 | 1.55 | 1.52 | 1.13 | -2.28 (inactive) | 1.05 | 0.28 |
| CC1CC/C=C\[C@H]2OC34C=CCN(c5ccc(Cl)cc5)C(=O)[C@H]3N(C(CO)C(C)C)C(=O)[C@]4(C)C2C(=O)O1 (stereo not given in full) | -0.128 | 1.9 | -0.146 | -0.38 | -0.594 | 1 | 1.47 | 0.51 (inactive) | -0.637 | 0.0373 |
| O=C1OCC=C[C@H]2OC34C=CCN(CCN5CCOCC5)C(=O)[C@H]3N(CCCCCO)C(=O)[C@@H]4[C@@H]12 (stereo not given in full) | -0.099 | 0.298 | -0.128 | -0.191 | 0.0385 | -0.0529 | 1.43 | 0.401 (inactive) | -0.452 | -0.236 |
| O=C1NC(=O)C2C1C=CC(C(O)CCc1ccccc1)N2Nc1ccccn1 (stereo not given) | 0.313 | 0.478 | -0.0881 | 0.0386 | 1.07 | 1.19 | 0.83 | -0.338 (inactive) | 0.172 | -0.407 |
| O=C1O[C@H](c2ccccc2)[C@H](c2ccccc2)N2[C@H]1[C@@H](C(=O)N1CCN(c3ncccn3)CC1)[C@]1(C(=O)Nc3ccc(C#CCCO)cc31)[C@H]2c1ccccc1OCCO | -0.301 | 0.851 | 0.0002 | 0.931 | 1.33 | 1.64 | 0.965 | -0.363 (inactive) | 0.312 | 0.0219 |
| COC(=O)[C@@]1(Cc2ccccc2N=[N+]=[N-])N=C(c2ccc(OCCCO)cc2)O[C@H]1c1ccccc1 | 0.135 | 0.748 | 0.0904 | 0.264 | 0.287 | 1.5 | 1.16 | -2.33 (inactive) | 0.0635 | -0.0994 |
